Results taken from ChEMBL document CHEMBL5308504, “Tm Shift (DSF) assay results for EUbOPEN Chemogenomics Library” (2023).

Key:
Conditions in all cases: Compound concentration 20.0 uM, Protein concentration 2.0 uM, Result type QC Liability
[1] = target: Tyrosine-protein kinase ABL1 (Homo sapiens) (UniProt P00519)
[2] = target: Cyclin-dependent kinase 2 (Homo sapiens) (UniProt P24941)
[3] = target: Casein kinase I isoform delta (Homo sapiens) (UniProt P48730)
[4] = target: Glycogen synthase kinase-3 beta (Homo sapiens) (UniProt P49841)
[5] = target: Mitogen-activated protein kinase 1 (Homo sapiens) (UniProt P28482)
[6] = target: T1, Aurora kinase A (Homo sapiens) (UniProt O14965)
T1 sequence (whole entry): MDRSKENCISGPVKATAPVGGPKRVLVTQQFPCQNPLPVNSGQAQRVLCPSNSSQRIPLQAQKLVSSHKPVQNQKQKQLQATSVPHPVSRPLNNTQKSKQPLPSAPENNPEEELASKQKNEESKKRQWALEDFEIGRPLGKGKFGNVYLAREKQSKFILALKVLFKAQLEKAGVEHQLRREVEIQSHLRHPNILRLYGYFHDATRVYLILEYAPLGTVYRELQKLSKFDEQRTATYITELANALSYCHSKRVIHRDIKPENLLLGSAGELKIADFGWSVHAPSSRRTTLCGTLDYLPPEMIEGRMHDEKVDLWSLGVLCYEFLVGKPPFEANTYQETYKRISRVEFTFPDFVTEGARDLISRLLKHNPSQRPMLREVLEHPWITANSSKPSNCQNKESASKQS

Sequence of Tyrosine-protein kinase ABL1 (Homo sapiens) (P00519 whole entry): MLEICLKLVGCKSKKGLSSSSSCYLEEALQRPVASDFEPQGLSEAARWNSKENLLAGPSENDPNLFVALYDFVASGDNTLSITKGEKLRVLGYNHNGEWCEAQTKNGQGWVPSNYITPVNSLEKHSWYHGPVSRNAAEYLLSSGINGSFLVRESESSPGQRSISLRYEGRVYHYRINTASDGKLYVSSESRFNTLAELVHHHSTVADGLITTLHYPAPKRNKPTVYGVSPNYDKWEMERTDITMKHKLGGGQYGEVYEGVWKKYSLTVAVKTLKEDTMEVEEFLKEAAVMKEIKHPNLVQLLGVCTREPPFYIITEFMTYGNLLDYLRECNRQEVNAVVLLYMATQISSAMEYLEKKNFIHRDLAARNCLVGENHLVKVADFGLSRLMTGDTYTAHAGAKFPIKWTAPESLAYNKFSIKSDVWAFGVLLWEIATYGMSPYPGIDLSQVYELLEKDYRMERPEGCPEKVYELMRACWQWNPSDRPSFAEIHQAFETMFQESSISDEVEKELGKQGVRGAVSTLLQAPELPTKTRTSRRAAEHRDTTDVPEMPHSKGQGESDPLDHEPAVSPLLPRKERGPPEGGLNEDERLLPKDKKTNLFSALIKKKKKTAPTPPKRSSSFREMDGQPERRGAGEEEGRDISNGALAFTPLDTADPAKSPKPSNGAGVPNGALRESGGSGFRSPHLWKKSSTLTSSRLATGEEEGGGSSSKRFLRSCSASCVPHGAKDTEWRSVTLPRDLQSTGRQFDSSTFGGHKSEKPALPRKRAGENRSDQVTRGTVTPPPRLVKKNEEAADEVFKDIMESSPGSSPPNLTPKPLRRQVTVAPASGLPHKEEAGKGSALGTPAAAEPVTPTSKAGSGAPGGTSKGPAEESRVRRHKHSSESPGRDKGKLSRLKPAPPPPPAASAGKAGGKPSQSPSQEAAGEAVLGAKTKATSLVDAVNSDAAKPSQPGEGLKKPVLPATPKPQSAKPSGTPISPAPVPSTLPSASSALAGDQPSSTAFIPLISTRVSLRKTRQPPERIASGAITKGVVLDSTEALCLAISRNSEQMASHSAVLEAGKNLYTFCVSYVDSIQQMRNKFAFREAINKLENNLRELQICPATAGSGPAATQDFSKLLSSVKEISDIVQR
Sequence of Casein kinase I isoform delta (Homo sapiens) (P48730 whole entry, looked up, canonical isoform): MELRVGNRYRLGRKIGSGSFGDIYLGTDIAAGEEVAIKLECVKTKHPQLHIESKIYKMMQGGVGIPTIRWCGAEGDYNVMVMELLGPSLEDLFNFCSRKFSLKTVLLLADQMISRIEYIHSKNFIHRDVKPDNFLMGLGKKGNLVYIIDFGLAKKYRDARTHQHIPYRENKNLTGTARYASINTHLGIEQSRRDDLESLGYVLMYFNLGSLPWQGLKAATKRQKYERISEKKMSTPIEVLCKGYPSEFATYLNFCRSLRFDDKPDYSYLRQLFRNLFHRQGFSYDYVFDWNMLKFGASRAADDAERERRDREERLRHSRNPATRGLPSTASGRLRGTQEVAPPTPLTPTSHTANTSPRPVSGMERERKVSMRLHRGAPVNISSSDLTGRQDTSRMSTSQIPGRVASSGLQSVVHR
Sequence of Glycogen synthase kinase-3 beta (Homo sapiens) (P49841 whole entry, looked up): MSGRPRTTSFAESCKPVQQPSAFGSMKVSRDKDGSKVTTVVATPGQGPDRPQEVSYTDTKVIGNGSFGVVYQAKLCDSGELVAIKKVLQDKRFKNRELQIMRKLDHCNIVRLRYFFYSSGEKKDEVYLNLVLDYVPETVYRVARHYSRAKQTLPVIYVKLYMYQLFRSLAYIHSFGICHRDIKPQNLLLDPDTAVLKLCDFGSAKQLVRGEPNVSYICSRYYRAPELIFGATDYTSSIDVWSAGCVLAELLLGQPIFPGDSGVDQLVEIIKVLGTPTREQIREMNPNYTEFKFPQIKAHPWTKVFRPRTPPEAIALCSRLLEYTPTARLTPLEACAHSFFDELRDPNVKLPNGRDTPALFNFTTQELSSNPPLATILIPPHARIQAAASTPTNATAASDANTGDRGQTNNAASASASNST
Sequence of Mitogen-activated protein kinase 1 (Homo sapiens) (P28482 whole entry): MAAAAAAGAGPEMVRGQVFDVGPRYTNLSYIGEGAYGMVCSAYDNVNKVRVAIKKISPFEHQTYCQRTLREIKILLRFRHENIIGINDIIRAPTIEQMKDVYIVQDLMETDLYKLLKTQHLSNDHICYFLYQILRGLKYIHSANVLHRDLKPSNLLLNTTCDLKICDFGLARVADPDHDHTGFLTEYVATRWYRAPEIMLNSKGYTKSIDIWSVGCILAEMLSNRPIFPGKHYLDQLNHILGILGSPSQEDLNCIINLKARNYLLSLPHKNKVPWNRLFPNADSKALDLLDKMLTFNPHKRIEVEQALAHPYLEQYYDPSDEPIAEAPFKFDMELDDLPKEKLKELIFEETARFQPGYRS

Row | SMILES | ΔTm [1] [°C] | ΔTm [2] [°C] | ΔTm [3] [°C] | ΔTm [4] [°C] | ΔTm [5] [°C] | ΔTm [6] [°C]
1 | CSc1ccc(C[C@@H](C)C(=O)O)cc1Nc1nc(N2CC[C@H](N(C)C)C2)cc(C(F)F)c1C#N | 0.42 | 0.56 | 0.3 | 0.05 | 0.24 | 0.19
2 | CN1CCC(C#N)(NC(=O)[C@@H](NC(=O)N2CCOCC2)C(C)(C)C)CC1 | -0.07 | 0.23 | 0.3 | -0.75 | 0.52 | -0.18
3 | CNCc1ccc(-c2cc(-c3nc(-c4ccc(S(=O)(=O)C(C)C)cc4)cnc3N)on2)cc1 | 4.85 | -0.24 | -0.18 | 9.94 | -0.07 | 2.41
4 | O=C(Nc1cc2cc[nH]c(=O)c2cc1Cl)[C@H]1CNC[C@@H]1c1cccnc1 | 0.03 | 0.53 | 0.29 | -0.6 | 0.49 | -0.12
5 | O=C1Nc2nc(-c3c(O)cccc3OCC3CC3)cc([C@@H]3CCCNC3)c2CO1 | 0.61 | 2.37 | 2.04 | 1.54 | 1.1 | -0.03
6 | N#Cc1ccc(C#CC[C@@H](C#N)NC(=O)[C@H]2CCCCN2)cc1F | -0.48 | -0.17 | 0.45 | -0.17 | -0.62 | -0.01
7 | COc1ccc(-c2cc3c(C)nc(N)nc3n([C@H]3CC[C@H](OCCO)CC3)c2=O)cn1 | 0.46 | 0 | -0.16 | -0.85 | 0.38 | -0.59
8 | CCc1ncnc(N2CCN(C(C)=O)CC2)c1C#Cc1ccc(N)nc1 | 0.27 | 0.16 | 1.03 | -0.12 | 0.42 | -0.14
9 | CN(C)[C@H]1C[C@H](n2cnc(-c3ccc(F)cn3)c2-c2ccnc3[nH]ccc23)C1 | 0.17 | 0.4 | 4.93 | -0.83 | 0.21 | -0.76
10 | CCCN1C(=O)c2ccc(Cl)cc2Nc2ncccc21 | 0.81 | 0.95 | 0.61 | 0.22 | 0.22 | 1.35
11 | Cc1cc(Cn2c(N3CC4(CNC4)C3)nc3c(N4CCN(C)CC4)cc(Cl)cc32)cc(C)c1F | 0.24 | 0.83 | 0.19 | 0.34 | 0.58 | 0.07
12 | COc1cc(C(=O)NC2CCN(C)CC2)ccc1Nc1ncc2c(n1)N(C1CCCC1)CC(F)(F)C(=O)N2C | 0.35 | 0.09 | 1.15 | -0.4 | 0.38 | 0.78
13 | CCCCC[C@H](O)/C=C/[C@H]1[C@H](O)CC(=O)[C@@H]1CCCCCCC(=O)O | 0.19 | 0.43 | 0.1 | -0.48 | 0.29 | -0.09
14 | CNC(=O)c1cc(C(=O)N[C@H]2[C@@H]3COC[C@@H]32)cc2c1O[C@@H](CF)[C@@H]2c1ccccc1 | -0.03 | 0.5 | 0.22 | -0.96 | 0.58 | -0.12
15 | CNc1ncc2cc(-c3ccc(-c4ncccc4F)cc3Cl)c(=O)n(C[C@H]3OC[C@H](N)CO3)c2n1 | 4.27 | 1.01 | 0.79 | -0.51 | 3.43 | 4.87
16 | CC(=O)Nc1nc(CN2CCC[C@H](Cc3cc(C)nc(C)c3)C2)cs1 | 0.19 | 0 | 0.1 | -0.34 | 0.5 | 0.28
17 | COc1cc(-c2nn([C@H]3CC[C@H](N4CCN(C(C)=O)CC4)CC3)c3ncnc(N)c23)ccc1NC(=O)c1cc2ccccc2n1C | 14.2 | 1.13 | 21 | 0 | 3.54 | 8.28
18 | C[C@H](NC(=O)c1cnc2n1[C@](C)(Cc1ccc(C#N)cc1)C(=O)N2c1cc(Cl)c(F)c(Cl)c1)C(=O)NC1(c2ccccn2)CC1 | 0.04 | 0.07 | 0.77 | -3.42 | 10.2 | 0.19
19 | COc1cc(-c2cc3ncccc3c(OC[C@H]3CNC(=O)C3)n2)cc(OC)c1OC1CCOCC1 | 1.45 | -0.03 | 2.63 | -0.87 | 0.16 | 5.56
20 | CN(C)CCCN1c2ccccc2Sc2ccc(Cl)cc21 | 0.03 | 0.8 | 0.05 | -0.47 | 0.34 | -0.47
21 | Cc1cc(CN(CC(=O)Nc2ccc(Cl)cc2Cl)C2CCCCC2)ccc1OCC(=O)O | -1.67 | -2.21 | -0.47 | -3.13 | -1.06 | -2
22 | Cc1cnc(Nc2ccc(C(=O)N3CCN(C)CC3)cc2)nc1N[C@@H]1CCC[C@@H]1C(N)=O | 5.89 | 6.47 | 0.27 | 3.07 | 1.68 | 14.7
23 | O=C(O)CCCN1CCC[C@H]1COc1ccc(Oc2ccc(Cl)cc2)cc1 | 0.14 | 0.25 | -0.11 | -0.15 | -0.08 | -0.43
24 | Cc1[nH]c2c(N3CCCCC3)c(-c3ccccc3)nn2c(=O)c1-c1ccc(O)cc1 | 0.05 | 0.91 | 1.23 | -0.79 | 0.43 | -0.38
25 | CCOCCn1cc(C(=O)Nc2ccc(-n3nc(-c4cccnc4)cc3C(F)(F)F)cn2)ccc1=O | 0.3 | -1.4 | 0.33 | -0.71 | -0.58 | 0.16

Row | SMILES | ΔTm [1] [°C] | ΔTm [2] [°C] | ΔTm [3] [°C] | ΔTm [4] [°C] | ΔTm [5] [°C] | ΔTm [6] [°C]
26 | COc1cc2ncnc(N[C@H](C)c3ccccc3)c2cc1OC1CCN(S(C)(=O)=O)CC1 | 1.29 | 0.54 | 0.38 | 0.09 | 0.1 | 0.05
27 | O=C(CCSCc1ccco1)NNC(=O)N1Cc2ccccc2Oc2ccc(Cl)cc21 | 0.44 | 0.06 | -8.4 | -9.34 | 0.1 | 1.12
28 | Cc1nc2c(cc1F)c(-c1nnc3c(n1)NC(=O)C3(C)C)nn2Cc1cccc(F)c1F | 0.8 | 0.74 | 0.12 | -0.14 | 0.44 | -0.06
29 | Cc1cc(OC2CCS(=O)(=O)CC2)cc(C)c1-c1cccc(COc2ccc(CCC(=O)O)c(F)c2)c1 | -0.51 | -2.34 | 0.59 | -4.55 | -0.4 | -1.9
30 | FC(F)(F)c1ccc(CNc2ccc(Cc3c[nH]c4ncc(Cl)cc34)cn2)cn1 | -2.59 | 1.62 | 1.05 | -0.38 | 0.93 | 10.6
31 | CC(C)(C)C(=O)NCc1ccc(Cl)c(C(=O)Nc2ncc[nH]2)c1 | 0.08 | 0.44 | -0.14 | 0.45 | -0.01 | -0.18
32 | O=C(Nc1ccnc(NC(=O)C2CC2)c1)c1c(Cl)cccc1Cl | 5.46 | 6.9 | 0.54 | 6.06 | 0.23 | 4.28
33 | O=C(O)c1cccc(C2=C(c3cc(Cl)ccc3OCc3ccc(F)cc3F)CCC2)n1 | -0.85 | -1.05 | -0.59 | 0 | -0.17 | -0.7
34 | CCCCc1c(-c2ccccc2)nc(N)nc1-c1ccc(OCc2ccccc2)c(F)c1F | -0.08 | -0.31 | -3.97 | -3.51 | 0 | -1.37
35 | CN1CCc2cc(Nc3ncc(C(F)(F)F)c(NCc4cc[nH]n4)n3)ccc2C1 | 5.79 | 7.99 | 2.14 | 6.33 | 1.88 | 11.3
36 | c1ccc2c(c1)SCc1c-2[nH]c2ccccc12 | -6.18 | -4.12 | -0.03 | 1.83 | 0.46 | -4.16
37 | COc1cc(-c2cn(C)c(=O)c3cnccc23)cc(OC)c1CN(C)C | 0.24 | 0.43 | 0.32 | 0.06 | 0.23 | 0.56
38 | CN1Cc2nccc(-c3cn(C)nc3-c3ccc(F)cc3)c2C1=O | 1.06 | 0.02 | 8 | -0.07 | 0.37 | -0.11
39 | Clc1ccccc1C(c1ccccc1)(c1ccccc1)n1ccnc1 | -1.2 | -1.88 | -0.72 | -2.38 | -0.79 | -2.33
40 | COc1cccc(Cn2cc(C(=O)Nc3ccc(C)c(S(=O)(=O)N4CCOCC4)c3)c(-c3ccc(C)cc3)n2)c1 | 4.84 | 3.65 | -0.33 | 1.92 | -3.66 | 3.73
41 | CC[C@H](CO)Nc1nc(Nc2cccc(-c3ccccn3)c2)c2ncn(C(C)C)c2n1 | 7.62 | 4.37 | 4.48 | 1.93 | 2.21 | 4.01
42 | C[C@H]1CN(C2COC2)CCN1c1ccc(Nc2cc(-c3ccnc(N4CCn5c(cc6c5CC(C)(C)C6)C4=O)c3CO)cn(C)c2=O)nc1 | 3.14 | -0.09 | 0.48 | -0.54 | -0.67 | 1.75
43 | Nc1c(CC(=O)O)cccc1C(=O)c1ccc(Br)cc1 | 1.3 | 0.36 | 0.21 | 0.59 | 0.2 | 0.08
44 | Cc1nc(Nc2cnn(C3CCNCC3)c2)nc2c1N(C)C(=O)c1cc3ccccc3cc1N2C | 2.1 | -1.03 | 0.48 | -0.49 | 0.6 | 1.73
45 | NCc1ccc(OCCCc2sc(-c3ccc4c(c3)/C(=N/Nc3nc5ccccc5s3)CCC4)nc2C(=O)O)cc1 | 0.43 | 0.49 | -0.37 | -0.12 | -0.02 | 1.25
46 | COc1cc(O)c(C(CC(=O)N2C[C@H](C)C[C@H](C)C2)c2ccc3c(c2)OCO3)c(OC)c1 (stereo not given in full) | 4.29 | 0.29 | 0.17 | 1 | 0.25 | 0.33
47 | CC[C@H](NC(=O)[C@H](C)NC)C(=O)N1C[C@@H](O)C[C@H]1Cc1c(-c2[nH]c3cc(F)ccc3c2C[C@@H]2C[C@H](O)CN2C(=O)[C@H](CC)NC(=O)[C@H](C)NC)[nH]c2cc(F)ccc12 | 0.09 | 0.28 | 1.26 | -0.88 | 0.38 | -1.51
48 | Cn1cc(-c2cnc3ccc4ccc(CS(=O)(=O)NCc5ccccn5)cc4c(=O)c3c2)cn1 | 4.08 | 0.66 | 0.15 | 1.66 | -0.33 | 5.91
49 | Cn1nccc1-c1ccc(Sc2cccc(C3(C(N)=O)CCOCC3)c2)cc1 | -0.11 | 0.88 | -0.02 | -1.17 | 0.22 | 0.6
50 | O=C(N[C@H](Cc1ccccc1)C(=O)O)c1cccc(OCc2cccnc2)c1 | 0.31 | 1.19 | -0.02 | 0.45 | 0.21 | -0.05
